Among all 48,000 compounds or so, about 13,000 (27%) showed an effect of 50% or more. This is one part of the list.

The assay concerns Wolbachia pipientis. Put plainly: Anti-Wolbachia Cell-Based Screen. The class given is functional. Also noted: scale not given: in the data most compounds retested in dose-response had high values. As to conditions: 5 µM.
`NC(=O)N1C[C@H](NC(=O)c2cscn2)[C@@H]2OCCC[C@@H]21`: the “Percent Effect” value is listed as 101.9%. For `CNC(=O)c1cccc(C2CNCCN2C(=O)c2ccn(C)n2)c1` (centres undefined) the value was 140.8%; for `COc1cccn(CC(=O)N(C)CCC2CCOCC2)c1=O`, -97.94%; for `CCN(C(=O)CN1CCCC1c1ccc(F)cc1)c1ccccc1C` (centres undefined), -2.599%. The result for `COc1cc(Cl)c(C)cc1-n1nnc(C(=O)O)c1C` reads 4.448%; that for `Cc1ccc(CNc2cnn(CC(F)F)c2)cc1C`, -20.79%. As to `COc1ccc2c(c1)CC(C1CCOCC1)N(C(=O)c1ccnn1C)C2` (centres undefined), the “Percent Effect” value amounted to 146.4%. For `Cc1noc(C)c1C(C)NC(=O)N1CCCN(C(=O)c2ccsc2)CC1` (centres undefined) the value was 6.672%; for `Cc1noc(C)c1S(=O)(=O)N1C[C@@H](C(=O)O)[C@H](c2ccccn2)C1`, -14.24%. `CCCN1CCC(N2CCN(c3cc(C)nc(COC)n3)CC2)CC1`: the “Percent Effect” value was -8.34%. The result for `CC(=O)N1CCC2(CC1)CN(CC(C)C)CC21CCNC1=O.O=C(O)C(F)(F)F` (centres undefined) reads -42.64%; that for `Cn1cncc1CNC1CC2(CCN(CC3CC3)CC2)c2ccccc21.O=C(O)C(F)(F)F.O=C(O)C(F)(F)F` (centres undefined), -10.77%. `Cc1nc(N2CCCC2)nc(C)c1NS(=O)(=O)c1ccccc1F`: the “Percent Effect” value was -5.726%. Consider `Cn1c(CN2CCOCC2)nnc1C1CCCN(C(=O)CCC2CC2)C1` (centres undefined), for which the “Percent Effect” value is 24.17%. Turning to `CNC(=O)c1ccc(CN(C)c2ccc(C(F)(F)F)cn2)cc1`, the “Percent Effect” value is 22.77%. The result for `O=C(CC1CC1)N1CCn2cc(Cn3cncn3)nc2C1` reads 0.5446%; that for `Cc1cc(N[C@H]2CCCC[C@@H]2O)n2nccc2n1`, -46.39%.

For the molecule `CN(C)CCOCC1CN(C(=O)c2cccn2C)Cc2ccnn2C1.O=C(O)C(F)(F)F.O=C(O)C(F)(F)F` (centres undefined), the “Percent Effect” value is listed as -5.365%.

Consider `COCCC(=O)N(Cc1ccccn1)Cc1ccccc1C`, for which the “Percent Effect” value was 13.85%. The result for `COCCCNC(=O)NCc1ccc(N2CCOC(C)C2)nc1` (centres undefined) reads -2.359%. The result for `COc1ccnc(N(C)Cc2csc(C)n2)n1` reads -11.41%; that for `N#Cc1cccc(CNC(=O)C2=NN(c3ccccc3)C(=O)CN2)c1`, -6.333%. As for `CN(Cc1noc(-c2ccccc2)n1)C(=O)CSc1nnc(N)s1`, the “Percent Effect” value was found to be 121.6%. For `Cl.Cn1nc(C2CCCN(Cc3cccs3)C2)c2nccnc21` (centres undefined) the value was 122.9%. On to `NCC(=O)N1CCCC1c1ccc(C(=O)NCc2ccoc2)s1` (centres undefined), for which the “Percent Effect” value is given as -13.99%. The result for `COc1ccc2c(C)c(C(=O)NC3CCCOC3)oc2c1` (centres undefined) reads -7.174%; that for `COCCn1ccc2ccc(C(=O)O)cc21`, 99.17%; that for `Cc1cc(C)c(CNC(=O)NCc2ccc3c(c2)CCC3)c(=O)[nH]1`, -7.046%.

Consider `COC(=O)c1cccc(OCCn2nc(-c3cccs3)oc2=O)c1`, for which the “Percent Effect” value worked out at 2.853%.

(Values after ChEMBL document CHEMBL3988442, “University of Dundee, Small-Polar-MMV Screening Library” (2021).)
